Compounds without any hit were thinned out: in the full panel of roughly 83,000, 20% have a hit.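 Cell lines were cultured in 96-well plates, exposed to a single compound concentration, and assessed for percent growth 48 hours later.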 A number with no mark means an inactive call. Activity calls are given as the source filed them. The calls were made as follows: active = growth percent below 10; inactive = the rest.
What was measured:
Assay in all cases: NCI-60 one-dose screen, 48 h (100 = growth as untreated, 0 = no growth, -100 = all killed)
Details in all cases: 10 µM unless noted
NCI-H23 lung = system: NCI-H23 lung
NCI-H226 lung = system: NCI-H226 lung
NCI-H322M lung = system: NCI-H322M lung
HOP-62 NSCLC = system: HOP-62 NSCLC
NCI-H460 lung = system: NCI-H460 lung
HOP-92 NSCLC = system: HOP-92 NSCLC
NCI-H522 lung = system: NCI-H522 lung
A549/ATCC NSCLC = system: A549/ATCC NSCLC
786-0 renal = system: 786-0 renal
COLO 205 colon = system: COLO 205 colon
DU-145 prostate = system: DU-145 prostate
K-562 leukemia = system: K-562 leukemia
MALME-3M melanoma = system: MALME-3M melanoma
MDA-MB-231 breast = system: MDA-MB-231 breast
RXF 393 renal = system: RXF 393 renal
SF-268 CNS = system: SF-268 CNS
SF-295 CNS = system: SF-295 CNS
SF-539 CNS = system: SF-539 CNS
UACC-257 melanoma = system: UACC-257 melanoma
M14 melanoma = system: M14 melanoma

SMILES | growth (NCI-H23 lung) | growth (NCI-H226 lung) | growth (NCI-H322M lung) | growth (HOP-62 NSCLC) | growth (NCI-H460 lung) | growth (HOP-92 NSCLC) | growth (NCI-H522 lung) | growth (A549/ATCC NSCLC) | growth (786-0 renal) | growth (COLO 205 colon) | growth (DU-145 prostate) | growth (K-562 leukemia) | growth (MALME-3M melanoma) | growth (MDA-MB-231 breast) | growth (RXF 393 renal) | growth (SF-268 CNS) | growth (SF-295 CNS) | growth (SF-539 CNS) | growth (UACC-257 melanoma) | growth (M14 melanoma)
NC1=NN(O)C2=CC([N+](=O)[O-])C=CC2=N1 (stereo unspecified) | 97% | 110% | 113% | 98.9% | 110% | 94.1% | 94.2% | 110% | 103% | 111% | 114% | 103% | 137% | 118% | 115% | 101% | 117% | 98.5% | 94.8% | 113%
Cc1csc(NC(c2ccc(Br)cc2)c2c(C)nc3ccccn23)n1 (stereo unspecified) | 84% | 81.6% | 84.9% | 92.8% | 98.4% | 42.9% | 89.3% | 87.6% | 90.4% | 90.2% | 107% | 79.9% | 88.4% | 84% | 112% | 92.2% | 74.7% | 101% | 76.1% | 90.6%
NC(=N\N=C/c1ccc(O)cc1)/C(N)=N\N=C/c1ccc(O)cc1 | 90.9% | 101% | 77.5% | 79.3% | 35.9% | 79% | 31.4% | 52.5% | 52.6% | 124% | 63% | 23.7% | 65.3% | 64.8% | 105% | 58.4% | 29.2% | – | 85.4% | 39.5%
COc1cc(C2CC(c3ccc4c(c3)OCO4)=NN2C(C)=O)cc(OC)c1OC (stereo unspecified) | 44.3% | 52.4% | -12.9% (active) | 35.5% | 10.7% | 74.6% | -29.8% (active) | 36% | 42.1% | -12.8% (active) | 13.7% | 18.2% | 23.3% | 61.3% | 7.22% (active) | 52.7% | -7.31% (active) | – | 66.5% | 29.3%
O=C1NN(C(=O)c2ccc(Cl)cc2)C(c2ccccc2)=N/C1=C\c1cn(-c2ccccc2)nc1-c1ccccc1 | 89.6% | 106% | 94.7% | 90.3% | 99.5% | 94.6% | 85% | 88% | 90.7% | 109% | 103% | 99.2% | 77.7% | 92% | 89.9% | 94.8% | 73.8% | 94.1% | 92.8% | 83.4%
C=C(C)[C@@H]1C[C@@H]2Cc3cc(Cl)ccc3N1O2 | 99.8% | 101% | 111% | 93.4% | 102% | 25.2% | 116% | 95.4% | 102% | 105% | 123% | 97.7% | 91.4% | 99.2% | 104% | 106% | 108% | 99.6% | 102% | 95.3%
S=C(S)NCCc1c[nH]c2ccccc12 | 99% | 66.5% | 99.9% | 106% | 103% | 99.2% | 79.8% | 99.4% | 100% | 125% | 107% | 93.3% | 99.1% | 91.1% | 106% | 89.7% | 95.7% | 101% | 104% | 95.2%
CC(C)OC(=O)N1CCOCC1 | 98.1% | 101% | 106% | 98.9% | 107% | 92.2% | 95.9% | 103% | 104% | 101% | 104% | 123% | 94.7% | 90.8% | 116% | 99.7% | 113% | – | 97.1% | 103%
S=C1CC(=S)NC(=S)N1 | 103% | 103% | 124% | 104% | 102% | 102% | 101% | 111% | 106% | 100% | 108% | 119% | 121% | 106% | 107% | 102% | 116% | – | 105% | 103%
COc1ccc(NC(=O)CSc2nc(-c3ccc(OC)c(OC)c3)cc(-c3cc(OC)c(OC)c(OC)c3)n2)cc1 | 101% | 108% | 90.4% | 106% | 97.7% | 76.8% | 79.6% | 95.7% | 95.1% | 82.5% | 112% | 95.7% | 128% | 91.9% | 101% | 102% | 126% | – | 111% | 102%
Cc1cc(C(C)(C)C)ccc1S | 108% | 96.3% | 95.9% | 96.2% | 114% | 86.3% | 85.8% | 111% | 99.9% | 116% | 116% | 99.8% | 113% | 115% | 103% | 102% | 102% | – | 108% | 112%
COc1ccc(/C=C/c2c(C(C)=O)c(C)nc3ccccc23)cc1 | 60.9% | 92.6% | 99.3% | 79.2% | 100% | 79.3% | 61.2% | 80.6% | 94.9% | 106% | 97.7% | 52.4% | 101% | 82.8% | 86.6% | 97.5% | 85.3% | – | 64.7% | 99.2%
COc1c2occc2c(OC)c2c(=O)c(-c3cc(-c4ccc(F)cc4)c(C#N)c(N)n3)c(C)oc12 | 36.1% | 72.1% | 40.3% | 27.9% | 24.9% | 30.6% | 49.4% | 25.2% | 51.2% | 27.2% | 30.3% | 19.5% | 88.8% | 30% | 44.4% | 35.5% | 56.5% | 67.7% | – | 70.6%
COc1cc(C(=O)/C=C/c2c(C)n([O-])c3ccc(C(F)(F)F)cc3[n+]2=O)cc(OC)c1OC | 98.2% | 81.6% | 118% | 118% | 116% | 87.3% | -82.1% (active) | 94.1% | 101% | 46.2% | 91.3% | 52.9% | 106% | 99.6% | -35.4% (active) | 96.1% | 105% | 96.5% | 74.2% | 88.9%
Clc1cc(Cl)cc(-c2ccc(-c3ccc(/C=N/NC4=NCCN4)cc3)s2)c1 | 39.1% | 85.1% | 98.3% | 71% | 4.5% (active) | 38.9% | 71.4% | -22.4% (active) | 75.8% | -17.1% (active) | 23.4% | -1.14% (active) | 98.3% | 61.5% | 60.6% | 76.2% | 93.7% | 84% | 103% | 94.4%
C=C1C(=O)O[C@H]2[C@H]1CC/C(Cn1cc(-c3cccc(Cl)c3)nn1)=C\CC[C@@]1(C)O[C@@H]21 | -35% (active) | -57.9% (active) | 66.2% | -38.4% (active) | 16.6% | -73.2% (active) | -74.4% (active) | 31% | -83.9% (active) | -79.5% (active) | -99.4% (active) | 0.665% (active) | -77.3% (active) | -54.1% (active) | -88.4% (active) | -47.9% (active) | 72.4% | -76.7% (active) | – | -56.4% (active)
